This passage reports growth results from PubChem BioAssay (NCI).

Experiment in all cases: NCI-60 one-dose screen, 48 h (100 = growth as untreated, 0 = no growth, -100 = all killed)
Common to all, as to conditions: 10 µM unless noted

The subject of assay [1] is DU-145 prostate.
Assay [2] relates to K-562 leukemia.
The subject of assay [3] is MALME-3M melanoma.
The subject of assay [4] is MDA-MB-231 breast.
Assay [5] relates to RXF 393 renal.
In assay [6] the test system is SF-268 CNS.
The subject of assay [7] is SF-295 CNS.
Assay [8] concerns UACC-257 melanoma.
Assay [9] concerns M14 melanoma.
The subject of assay [10] is SF-539 CNS.

This is part of a sample that, as a whole, favours compounds with a hit. Of some 83,000 tested, about 20% had one in any assay.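 Method: cells in 96-well plates; compound added at one concentration; 48 h incubation; percent growth measured; values under 10 scored active.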 Unmarked numbers belong to inactive results. The source made the active and inactive calls.

Consider `COc1ccc(C(=O)/C=C/c2c[n+](=O)c3ccc(F)cc3n2[O-])cc1`, for which the growth is 110% in [1]; 102% in assay [2]; 90.9% in assay [3]; 106% in assay [4]; 129% in assay [5]; 96.8% in assay [6]. Further, the values for the growth in assay [7], in assay [8] and in assay [9] were 102%, 106% and 101%, respectively.
Take `COc1ccc(-c2cnoc2-c2cc(OC)c3c(c2)OCCO3)cc1`: the growth is -9.77% (active) in assay [1]; 6.93% (active) in assay [2]; 62.8% in assay [3]; -23.8% (active) in assay [4]; 32.3% in assay [5]; 19.9% in assay [6]. Moreover, the growth in [7] was 9.28% (active); in [8] it was 69.7%; in assay [9] it was 7.58% (active).
Take `Cc1[nH]n(-c2ccccc2)c2nc3nncc3c(-c3ccc(Cl)cc3)c12`: the growth is 103% in [1]; 95.8% in [2]; 132% in [3]; 106% in assay [4]; 107% in [5]; 98.9% in assay [6]. Also, the growth in assay [7] is 105%; in [8], 101%; in assay [9] it was 114%.
On to `Nc1ccc2c(c1)C(=O)NC2=O`, for which the growth in assay [1] is 110%; in assay [2] it was 100%; in [3], 90.5%; in [4] it was 101%; in assay [5], 115%; in assay [6], 92.5%. Moreover, the growth in assay [7] was 101%; in [8] it was 98.6%; in assay [9], 99.4%.
Take `COC(=O)C12C3C(=O)N(c4ccc(OC)cc4)C(=O)C3C(c3cn(-c4ccccc4)nc3C)N1[C@H](c1cn(-c3ccccc3)nc1C)[C@@H]1C(=O)N(c3ccc(OC)cc3)C(=O)[C@@H]12` (stereo not given in full): the growth in assay [1] is 109%; in assay [2] it was 92.3%; in assay [3] it was 108%; in [4] it was 108%; in assay [5] it was 102%; in [6], 104%. Besides, the growth is 91.8% in [7], 98% in [8] and 105% in assay [9].
Take `O=C1C[C@H](N2C(=O)c3ccccc3S2(=O)=O)C2CO[C@@H]1O2`: the growth in assay [1] is 87.8%; in [2], 55.6%; in [3] it was 97.2%; in [4] it was 110%; in assay [5], 86.8%; in assay [6] it was 102%. The growth in assay [7] was 93.7%; in assay [8], 84.3%; in assay [9], 84.2%.
For `CC/C=C\C[C@H](O)C/C=C1/C(=O)C=C[C@@H]1C/C=C\CCCC(=O)NC(C)C`, the growth was 27.2% in assay [1]; 3.29% (active) in assay [2]; -4.08% (active) in [3]; 19.9% in assay [4]; -64.8% (active) in assay [5]; 35.4% in assay [6]. For the same compound, the values for the growth in assay [7], in assay [8] and in assay [9] were 6.21% (active), -4.26% (active) and 7.13% (active), respectively.
As for `CC(=O)Oc1ccc(Nc2c3ccccc3nc3ccccc23)cc1`, the growth in assay [1] was 8.74% (active); in assay [2], 6.78% (active); in assay [3], -33.2% (active); in assay [4] it was 23.6%; in assay [5], -2.55% (active); in assay [6], 22%. The growth in assay [7] was -21.8% (active); in assay [8] it was -25.7% (active); in assay [9], 20.7%.
Regarding `O=C(C[C@@H](C(=O)NCc1cccc(C(F)(F)F)c1)N1C(=O)[C@@H](N2C(=O)OC[C@@H]2c2ccccc2)[C@H]1/C=C/c1ccccc1)NC1CCN(Cc2ccccc2)CC1`, the growth was 67.2% in assay [1]; -51% (active) in assay [2]; -17.1% (active) in assay [3]; 64.3% in [4]; 74.4% in assay [5]; 57.9% in [6]. Further, the growth is 102% in assay [7], 77.4% in assay [8] and 83.2% in assay [9].
Regarding `N#CC1=C(N)Oc2c(ccc3ccccc23)C1c1cccs1` (stereo not given), the growth is -21.2% (active) in assay [1]; 0.938% (active) in assay [2]; 36.4% in assay [3]; -9.69% (active) in [4]; 8.35% (active) in assay [5]; 9.29% (active) in assay [6]. Further, the figures for the growth in assay [7], in assay [8] and in [9] were 24.7%, 75.1% and 17.3%, respectively.
As to `O=C(Nc1cccc2[nH]c(C(F)(F)F)nc12)c1ccc(Br)cc1F`, the growth is 46.8% in assay [1]; 13% in assay [2]; 17.9% in assay [3]; 30.7% in [4]; 51.8% in assay [5]; 29.1% in [6]. In addition, the growth in assay [7] was 35.3%; in [8], 40.1%; in assay [9] it was 48.7%.
In the case of `O=C1CC(c2nc3ccccc3[nH]2)CN1C1CCCCC1` (stereo not given), the growth in [1] is 110%; in assay [2], 102%; in [3] it was 103%; in assay [4], 102%; in assay [5], 111%; in assay [6], 101%. For the same compound, the growth is 97.3% in assay [7], 101% in [8] and 104% in assay [9].
As for `NCc1cn2cc(Cl)sc2n1`, the growth is 114% in assay [1]; 95% in assay [2]; 103% in assay [3]; 112% in [4]; 98.9% in assay [5]; 111% in assay [6]. The values for the growth in [7], in assay [8] and in assay [9] were 102%, 105% and 108%, respectively.
On to `COc1ccc(CN2C(=O)/C(=C\c3cc(OC)c(OC)c(OC)c3)c3cc(OC)ccc32)cc1`, for which the growth in [1] was 7.67% (active); in assay [2], 1.94% (active); in assay [3], 36.4%; in [4], 11.1%; in assay [5], -53% (active); in assay [6], 7.98% (active). Besides, the growth in assay [7] was 39.7%; in assay [8], 25.7%; in assay [9] it was -28% (active).
For `c1ccc(-c2nc(N3CCOCC3)c3c4c(sc3n2)CCCCC4)nc1`, the growth was 71.5% in [1]; 58% in assay [2]; 32.6% in assay [3]; 60.4% in assay [4]; 55.4% in assay [5]; 65.5% in assay [6]. For the same compound, the growth is 49.2% in [7], 75.7% in assay [8] and 67.6% in assay [9].
Turning to `Cn1c(=O)c2[nH]c(C(O)C(O)C(O)C(O)CO)nc2n(C)c1=O` (stereo not given), the growth in assay [1] was 109%; in assay [2], 95.1%; in assay [3], 97%; in assay [4] it was 101%; in assay [5] it was 115%; in [6] it was 106%. Moreover, the growth in [7] was 103%; in assay [8], 93.6%; in assay [9] it was 105%.
`COc1ccc(-c2c3c(nc4n[nH]c(-c5ccc(Cl)cc5)c24)-c2ccccc2C(=O)C3=O)cc1`: the growth is 22.4% in assay [1]; 4.49% (active) in assay [2]; -32.4% (active) in assay [3]; -28% (active) in assay [4]; 14.1% in assay [5]; -38.8% (active) in [6]. The growth in assay [7] was 77.4%; in [8], 11%; in assay [9] it was -28.4% (active).
As to `CCCCNC(=O)NS(=O)(=O)c1ccc(N2N=C(c3cc(C)ccc3C)CC2c2cc(OC)c(OC)c(OC)c2)cc1` (stereo not given), the growth was 88.9% in [1]; 36.1% in assay [2]; 25.3% in assay [3]; 79.4% in assay [4]; 44.7% in assay [5]; 66% in assay [6]. In addition, the growth in assay [7] is 8.51% (active); in assay [8] it was 59.3%; in assay [9], 8.53% (active).
Consider `COc1ccc(C(=O)c2sc3nc4c(cc3c2N)CCCC4)cc1OC`, for which the growth in assay [1] is 62%; in assay [2], 10.9%; in assay [3] it was 63%; in assay [4] it was 46.3%; in [5], 31.6%; in [6] it was 63.9%. The growth is 28.6% in assay [7], 79.6% in [8] and 27.7% in assay [9].
Regarding `CCOC(=O)c1c2c(n3ccc(NC(=O)CCN4CCOCC4)cc13)C(=O)c1ncccc1C2=O`, the growth was 45.8% in [1]; 19.8% in [2]; 42.6% in assay [3]; 26% in assay [4]; 63% in [5]; 39% in assay [6]. The growth was 49.3% in assay [7], 32% in assay [8] and 24.6% in assay [9].
As for `CC(=O)C1=C(O)C=C2Oc3c(C(=O)/C=C/c4cc(Cl)cc(Cl)c4)c(O)c(C)c(O)c3[C@]2(C)C1=O`, the growth was -3.76% (active) in assay [1]; -16.2% (active) in [2]; -62.4% (active) in [3]; -30.9% (active) in assay [4]; -40.4% (active) in [5]; -21.4% (active) in [6]. Further, the figures for the growth in [7], in [8] and in assay [9] were -18.7% (active), -19.6% (active) and -32.8% (active), respectively.
As to `O=C1c2cc3c(cc2-c2c1c1cc(Cl)c(Cl)cc1c(=O)n2CCCn1ccnc1)OCO3`, the growth in assay [1] is 8.73% (active); in [2], 16.3%; in [3], 23.2%; in assay [4], 41.4%; in assay [5], 3.03% (active); in assay [6], 17.7%. Moreover, the figures for the growth in [7], in assay [8] and in assay [9] were -17.4% (active), -17.1% (active) and -11.1% (active), respectively.
For `CCN(CC)CCC(=O)c1ccc(OC)c2ccccc12`, the growth is 116% in assay [1]; 43.9% in [2]; 104% in assay [3]; 110% in [4]; 81.8% in assay [5]; 110% in [6]. Moreover, the growth was 99.6% in assay [7], 89.4% in assay [8] and 90.1% in assay [9].
For the compound `CC/C(Cc1ccccc1)=C(\c1ccc(OCCN2CCCC2)cc1)c1ccc(OC(C)=O)cc1`, the growth was 95.6% in assay [1]; 3.2% (active) in [2]; 94.7% in [3]; 99.6% in assay [4]; 65% in [5]; 76% in assay [6]. In addition, the figures for the growth in assay [7], in [8] and in [9] were 99.6%, 93.9% and 75.1%, respectively.
For the compound `C=C1CCC2C3(C)COC(c4cccc(Cl)c4)OC3CCC2(C)C1/C=C/C1=CCOC1=O` (stereo not given), the growth in assay [1] was 79.1%; in [2] it was 24.3%; in [3], 84.6%; in assay [4], 80.1%; in [5] it was 80.9%; in assay [6] it was 83.7%. For the same compound, the growth in assay [7] is 45.7%; in [8] it was 57.4%; in assay [9], 83.6%.
For the compound `O=c1c2cccc3c(Nc4ccccn4)ccc(c32)c2nc3ccccc3n12`, the growth in assay [1] is 91.8%; in assay [2], 46.5%; in assay [3], 86.3%; in [4] it was 70.6%; in assay [5], 108%; in assay [6] it was 87.2%. In addition, the figures for the growth in [10] and in [9] were 85.7% and 91%, respectively.
Consider `COc1ccc2nc3cc(Cl)ccc3c(N3CCN(c4nccc(Nc5ccc(Cl)cc5)n4)CC3)c2c1`, for which the growth in assay [1] was 75.5%; in assay [2], 10.8%; in assay [3], 120%; in assay [4] it was 60.3%; in [5], 53.1%; in assay [6] it was 53.7%. The figures for the growth in assay [7], in assay [8] and in [9] were 84.1%, 88.7% and 43.4%, respectively.
`COc1ccc(/C=C2\N=C3Sc4cc(Cl)ccc4C(=O)N3C2=O)cc1`: the growth was 110% in assay [1]; 94.1% in [2]; 101% in assay [3]; 100% in assay [4]; 106% in assay [5]; 106% in assay [6]. Moreover, the growth was 98.7% in assay [10] and 99.6% in assay [9].
